# Activity calls are given as the source filed them. The calls were made as follows: active = hit-call score of the fitted dose curve at least 0.9, where 1 is the maximum; inactive = score below 0.9.
# Read-out: serum amyloid A (SAA), SAA1 (gene 6288)
# Test: BSK_CASM3C_SAA: BioMAP Diversity Plus: CASM3C Assay for serum amyloid A (SAA) Biomarker Activity (AID 2283049);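 also: SAA protein level quantified by ELISA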
# Settings: primary human coronary artery smooth muscle cells; actives raise or lower the signal
SMILES,outcome,AC50
O=C(N[C@@H](c1ccccc1)[C@@H]1CCCCN1)c1cccc(C(F)(F)F)c1Cl,inactive,–
COc1ccc(OC(F)(F)F)cc1CN[C@H]1CCCN[C@H]1c1ccccc1,inactive,–
CCCCCCCCCCCCCCCCO,inactive,–
CC1=C(C)S(=O)(=O)CCS1(=O)=O,inactive,–
O=C(O)c1cccnc1,inactive,–
CC(=O)OCC(COC(C)=O)OC(C)=O,inactive,–
CC(=O)O,inactive,–
Oc1ccc(O)cc1,inactive,–
O=C1CCCCC1,inactive,–
C/C=C/C=C/C(=O)O,inactive,–
CCCCC(CC)COP(=O)(OCC(CC)CCCC)OCC(CC)CCCC (configuration not stated),inactive,–
CC(=O)S[C@H](C(=O)N[C@H]1Cc2ccccc2[C@H]2CCC[C@@H](C(=O)O)N2C1=O)C(C)C,inactive,–
CN(C)C(=O)NC1(c2ccccc2)CCN(CCC[C@]2(c3ccc(Cl)c(Cl)c3)CCCN(C(=O)c3ccccc3)C2)CC1,inactive,–
CCCCCCCCCC[N+](C)(C)[O-],inactive,–
CC(C)c1cccc(C(C)C)c1NC(=O)NS(=O)(=O)c1cc(C(C)(C)O)co1,inactive,–
OCC(O)CO,inactive,–
Nc1nc(Cl)nc2c1ncn2[C@H]1C[C@H](O)[C@@H](CO)O1,inactive,–
CCCCCCCC(=O)OC,inactive,–
N[C@@H](Cc1c[nH]c2ccccc12)C(=O)O,inactive,–
CCCC(=O)O,inactive,–
Cc1cn([C@H]2C=C[C@@H](CO)O2)c(=O)[nH]c1=O,inactive,–
O=NO,inactive,–
Oc1ccccc1O,inactive,–
Cc1cc(SC2=C(O)C[C@@](CCc3ccc(N)cc3)(C(C)C)OC2=O)c(C(C)(C)C)cc1CO,inactive,–
CCN(CC)CCOc1ccc(C(=C(Cl)c2ccccc2)c2ccccc2)cc1,–,25.9 µM (active)
CC(C)COC(=O)CCCCC(=O)OCC(C)C,inactive,–
O=C(O)CN(CC(=O)O)CC(=O)O,inactive,–
CS(=O)(=O)c1ccc([C@@H](C[C@H]2CCC(=O)C2)C(=O)Nc2cnccn2)cc1Cl,inactive,–
CCCCCCC(C=O)=Cc1ccccc1,inactive,–

# Read-out: not listed separately
# Test: BSK_CASM3C_SRB: Viability Assessment in the BioMAP Diversity Plus: CASM3C Assay (AID 2283050);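 also: total protein by SRB staining as cytotoxicity measure in parallel cultures; cells exposed to compound for 24 h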
# Settings: primary human coronary artery smooth muscle cells
SMILES,AC50,outcome
O=C(N[C@@H](c1ccccc1)[C@@H]1CCCCN1)c1cccc(C(F)(F)F)c1Cl,30.9 µM (active),–
COc1ccc(OC(F)(F)F)cc1CN[C@H]1CCCN[C@H]1c1ccccc1,15 µM (active),–
CCCCCCCCCCCCCCCCO,–,inactive
CC1=C(C)S(=O)(=O)CCS1(=O)=O,–,inactive
O=C(O)c1cccnc1,–,inactive
CC(=O)OCC(COC(C)=O)OC(C)=O,–,inactive
CC(=O)O,–,inactive
Oc1ccc(O)cc1,–,inactive
O=C1CCCCC1,–,inactive
C/C=C/C=C/C(=O)O,–,inactive
CCCCC(CC)COP(=O)(OCC(CC)CCCC)OCC(CC)CCCC (configuration not stated),–,inactive
CC(=O)S[C@H](C(=O)N[C@H]1Cc2ccccc2[C@H]2CCC[C@@H](C(=O)O)N2C1=O)C(C)C,–,inactive
CN(C)C(=O)NC1(c2ccccc2)CCN(CCC[C@]2(c3ccc(Cl)c(Cl)c3)CCCN(C(=O)c3ccccc3)C2)CC1,–,inactive
CCCCCCCCCC[N+](C)(C)[O-],–,inactive
CC(C)c1cccc(C(C)C)c1NC(=O)NS(=O)(=O)c1cc(C(C)(C)O)co1,–,inactive
OCC(O)CO,–,inactive
Nc1nc(Cl)nc2c1ncn2[C@H]1C[C@H](O)[C@@H](CO)O1,–,inactive
CCCCCCCC(=O)OC,–,inactive
N[C@@H](Cc1c[nH]c2ccccc12)C(=O)O,–,inactive
CCCC(=O)O,–,inactive
Cc1cn([C@H]2C=C[C@@H](CO)O2)c(=O)[nH]c1=O,–,inactive
O=NO,–,inactive
Oc1ccccc1O,–,inactive
Cc1cc(SC2=C(O)C[C@@](CCc3ccc(N)cc3)(C(C)C)OC2=O)c(C(C)(C)C)cc1CO,–,inactive
CCN(CC)CCOc1ccc(C(=C(Cl)c2ccccc2)c2ccccc2)cc1,28 µM (active),–
CC(C)COC(=O)CCCCC(=O)OCC(C)C,–,inactive
O=C(O)CN(CC(=O)O)CC(=O)O,–,inactive
CS(=O)(=O)c1ccc([C@@H](C[C@H]2CCC(=O)C2)C(=O)Nc2cnccn2)cc1Cl,–,inactive
CCCCCCC(C=O)=Cc1ccccc1,–,inactive

# Read-out: Thrombomodulin, THBD (gene 7056)
# Test: BSK_CASM3C_Thrombomodulin: BioMAP Diversity Plus: CASM3C Assay for Thrombomodulin Biomarker Activity (AID 2283051);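 also: thrombomodulin protein level measured by ELISA 24 h after dosing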
# Settings: primary human coronary artery smooth muscle cells; actives raise or lower the signal
SMILES,outcome,AC50
O=C(N[C@@H](c1ccccc1)[C@@H]1CCCCN1)c1cccc(C(F)(F)F)c1Cl,inactive,–
COc1ccc(OC(F)(F)F)cc1CN[C@H]1CCCN[C@H]1c1ccccc1,inactive,–
CCCCCCCCCCCCCCCCO,inactive,–
CC1=C(C)S(=O)(=O)CCS1(=O)=O,inactive,–
O=C(O)c1cccnc1,inactive,–
CC(=O)OCC(COC(C)=O)OC(C)=O,inactive,–
CC(=O)O,inactive,–
Oc1ccc(O)cc1,–,10.7 µM (active)
O=C1CCCCC1,–,0.194 µM (active)
C/C=C/C=C/C(=O)O,inactive,–
CCCCC(CC)COP(=O)(OCC(CC)CCCC)OCC(CC)CCCC (configuration not stated),–,7.89 µM (active)
CC(=O)S[C@H](C(=O)N[C@H]1Cc2ccccc2[C@H]2CCC[C@@H](C(=O)O)N2C1=O)C(C)C,inactive,–
CN(C)C(=O)NC1(c2ccccc2)CCN(CCC[C@]2(c3ccc(Cl)c(Cl)c3)CCCN(C(=O)c3ccccc3)C2)CC1,inactive,–
CCCCCCCCCC[N+](C)(C)[O-],inactive,–
CC(C)c1cccc(C(C)C)c1NC(=O)NS(=O)(=O)c1cc(C(C)(C)O)co1,inactive,–
OCC(O)CO,inactive,–
Nc1nc(Cl)nc2c1ncn2[C@H]1C[C@H](O)[C@@H](CO)O1,inactive,–
CCCCCCCC(=O)OC,inactive,–
N[C@@H](Cc1c[nH]c2ccccc12)C(=O)O,inactive,–
CCCC(=O)O,inactive,–
Cc1cn([C@H]2C=C[C@@H](CO)O2)c(=O)[nH]c1=O,inactive,–
O=NO,inactive,–
Oc1ccccc1O,–,11 µM (active)
Cc1cc(SC2=C(O)C[C@@](CCc3ccc(N)cc3)(C(C)C)OC2=O)c(C(C)(C)C)cc1CO,inactive,–
CCN(CC)CCOc1ccc(C(=C(Cl)c2ccccc2)c2ccccc2)cc1,inactive,–
CC(C)COC(=O)CCCCC(=O)OCC(C)C,inactive,–
O=C(O)CN(CC(=O)O)CC(=O)O,inactive,–
CS(=O)(=O)c1ccc([C@@H](C[C@H]2CCC(=O)C2)C(=O)Nc2cnccn2)cc1Cl,inactive,–
CCCCCCC(C=O)=Cc1ccccc1,inactive,–
